This is an account of results in PubChem BioAssay (EPA / NIEHS).

Records with an inconclusive call do not appear. Active and inactive are the calls of the source. How the source made its calls, unless noted: active means hit-call score of the fitted dose curve at least 0.9, where 1 is the maximum; inactive means score below 0.9.

The target of assay [1] is Glucocorticoid receptor (Homo sapiens) (UniProt P04150). Kind of assay: ATG_GR_TRANS: Attagene TRANS-FACTORIAL HepG2 Assay for human Glucocorticoid Receptor (GR) (AID 2282978; active means hit-call score of the fitted dose curve at least 0.9, where 1 is the maximum;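 further: activators score as hits since higher reporter transcript over DMSO is fitted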). To be noted: HepG2 Attagene TRANS GR reporter, mRNA transcription. The procedure, abridged:
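Transiently transfected HepG2 cells express chimeric NR-GAL4 proteins acting on GAL4-UAS reporter units. Compounds are applied for 24 h. mRNA induction over DMSO is measured by capillary electrophoresis.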

Assay [2] deals with Bile acid receptor (Homo sapiens) (UniProt Q96RI1). Kind of assay: ATG_FXR_TRANS: Attagene TRANS-FACTORIAL HepG2 Assay for Farnesoid X Receptor (FXR) (AID 2282979; active means hit-call score of the fitted dose curve at least 0.9, where 1 is the maximum;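 further: hits raise reporter mRNA above DMSO so AC50 marks FXR activation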). To be noted: HepG2 Attagene TRANS FXR-GAL4 reporter transcription. The procedure, abridged:
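HepG2 cells transiently transfected with reporter constructs in which a chimeric FXR-GAL4 protein drives a GAL4-UAS reporter; 24 h compound exposure. Reporter mRNA measured by RT-PCR, FAM labelling, HpaI digestion and capillary electrophoresis; gain-of-signal versus DMSO.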

For assay [3], the target named is Oxysterols receptor LXR-alpha (Homo sapiens) (UniProt Q13133). The assay can be described thus: ATG_LXRa_TRANS: Attagene TRANS-FACTORIAL HepG2 Assay for human Liver X Receptor alpha (LXRa) (AID 2282980; active means hit-call score of the fitted dose curve at least 0.9, where 1 is the maximum). The conditions noted are these: HepG2 Attagene TRANS reporter, LXRa transactivation. Summed up:
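HepG2 cells were transiently transfected with multiplexed reporter units driven by chimeric LXRa–GAL4 fusion proteins, then dosed for 24 h. Reporter mRNA was quantified by RT-PCR, fluorescent labelling and capillary electrophoresis; gain of signal fitted against DMSO baseline.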

The target in assay [4] is Oxysterols receptor LXR-beta (Homo sapiens) (UniProt P55055). Kind of assay: ATG_LXRb_TRANS: Attagene TRANS-FACTORIAL HepG2 Assay for human Liver X Receptor beta (LXRb) (AID 2282981; active means hit-call score of the fitted dose curve at least 0.9, where 1 is the maximum). The conditions noted are these: HepG2 Attagene TRANS GAL4-LXRb reporter, mRNA. The procedure, abridged:
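Cells: HepG2, transiently transfected with GAL4-UAS reporter units plus LXRb-Gal4 fusion. Treatment: 24 h. Detection: reporter mRNA by RT-PCR, 6-FAM labelling, HpaI digestion, capillary electrophoresis.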

Assay [5] deals with Hepatocyte nuclear factor 4-alpha (Homo sapiens) (UniProt P41235). The assay can be described thus: ATG_HNF4a_TRANS: Attagene TRANS-FACTORIAL HepG2 Assay for human Hepatocyte Nuclear Factor 4 alpha (HNF4a) (AID 2282982; active means hit-call score of the fitted dose curve at least 0.9, where 1 is the maximum). To be noted: HepG2 HNF4a transactivation reporter, mRNA readout. The procedure, abridged:
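Transfected HepG2 reporter cells are dosed for 24 h; reporter RNA is reverse-transcribed, amplified, fluorescently labelled and HpaI-digested before CE sizing. Positive-direction fit against DMSO.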

Assay [6] has as its target Nuclear respiratory factor 1 (Homo sapiens) (UniProt Q16656). The assay can be described thus: ATG_NRF1_CIS: Attagene CIS-FACTORIAL HepG2 Assay for human Nuclear Respiratory Factor 1 (NRF1) Orphan Gene (AID 2282987). To be noted: HepG2 NRF1 cis-element reporter, Attagene multiplex; actives raise or lower the signal. The procedure, abridged:
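Reporter mRNA induction or loss in HepG2 cells after 24 h dosing; cis-regulated reporter constructs report endogenous transcription-factor activity. Quantified by RT-PCR/capillary electrophoresis fluorescence, DMSO-referenced.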

Assay [7] can be described thus: ATG_NFI_CIS: Attagene CIS-FACTORIAL HepG2 Assay for human Nuclear Factor I (NFI) (AID 2282989). The conditions noted are these: HepG2 cis-regulatory reporter, NFI response element transcription; actives raise or lower the signal. The procedure, abridged: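 Transfected HepG2 liver cells, exposed 24 h, supplied total RNA for oligo(dT) reverse transcription and reporter-specific PCR. Labelled, HpaI-cut fragments were sized by capillary electrophoresis; DMSO set the baseline for bidirectional fitting.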

Assay [8] concerns the target Myc proto-oncogene protein (Homo sapiens) (UniProt P01106). The assay can be described thus: ATG_Myc_CIS: Attagene CIS-FACTORIAL HepG2 Assay for human Myelocytomatosis (Myc) Proto-Oncogene Transcription Factor (AID 2282990). The conditions noted are these: HepG2, Attagene cis-reporter transcription factor activity; actives raise or lower the signal. Summed up:
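HepG2, transient MRTU transfection (cis promoters, endogenous TFs); 24 h dosing; TriZol RNA → oligo(dT) RT → PCR → 6-FAM primer extension → HpaI cut → CE. Bidirectional fit vs DMSO.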

A short description of assay [9]: ATG_NRF2_ARE_CIS: Attagene CIS-FACTORIAL HepG2 Assay for human Nuclear Factor Erythroid 2 Related Factor 2 (NFR2) response to Antioxidant Response Elements (ARE) (AID 2282992).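 On AC50: reporter mRNA level measured by RT-PCR and capillary electrophoresis fluorescence.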 To be noted: HepG2 Attagene ARE/NRF2 reporter, transcription factor activity; actives raise or lower the signal. The procedure, abridged:
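Multiplexed reporter mRNA profiling in HepG2 after a 24 h chemical exposure. Curves fitted in both directions relative to DMSO negative control.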

Assay [10] is described as follows: ATG_Oct_MLP_CIS: Attagene CIS-FACTORIAL HepG2 Assay for human Octamer-Binding Transcription Factor (Oct) (AID 2282993). To be noted: HepG2 Attagene cis-factorial Oct reporter, mRNA; actives raise or lower the signal. The procedure, abridged: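 Using HepG2 cells bearing transfected cis-reporter constructs, mRNA induction was read after 24 h by fluorescent RT-PCR and capillary electrophoresis, with DMSO defining baseline for gain- or loss-of-signal fits.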

The target in assay [11] is Cellular tumor antigen p53 (Homo sapiens) (UniProt P04637). Kind of assay: ATG_p53_CIS: Attagene CIS-FACTORIAL HepG2 Assay for human p53 Transcription Factor (AID 2282994). The conditions noted are these: HepG2 p53 cis-element reporter, Attagene mRNA; actives raise or lower the signal. The procedure, abridged:
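Multiplexed reporter mRNA assay in human HepG2 liver cells; cis-regulated units report endogenous factor activity. Values come from bidirectional curve fitting against DMSO negative control after 24 h treatment.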

A short description of assay [12]: BSK_3C_TissueFactor: BioMAP Diversity Plus: 3C Assay for Tissue Factor Biomarker Activity (AID 2282997). To be noted: BioMAP 3C HUVEC, tissue factor biomarker readout; actives raise or lower the signal. The procedure, abridged:
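Primary human umbilical vein endothelial cells in the 3C system were exposed to test chemical for 24 h, then Tissue Factor measured by ELISA. Activity was fitted bidirectionally against DMSO as negative control and baseline.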

Assay [13] is described as follows: BSK_3C_uPAR: BioMAP Diversity Plus: 3C Assay for Urokinase-type plasminogen activator receptor (uPAR) Biomarker Activity (AID 2282998). To be noted: BioMAP 3C HUVEC, uPAR biomarker ELISA; actives raise or lower the signal. Summed up:
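In this endothelial cell-based assay, human umbilical vein primary cells were treated with chemicals and harvested at 24 h. uPAR was quantified using ELISA, with gains or losses fitted relative to DMSO controls.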

Assay [14] in a line: ATG_M_32_TRANS: Attagene TRANS-FACTORIAL HepG2 Assay for M32 Transcription Factor (Internal Marker) (AID 2282984; active means hit-call score of the fitted dose curve at least 0.9, where 1 is the maximum). The conditions noted are these: HepG2 Attagene TRANS M32 internal marker reporter. The procedure, abridged: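 Using transiently transfected HepG2 cells exposed to test chemicals for 24 h, reporter transcripts are converted to labelled cDNA fragments and quantified by capillary electrophoresis. DMSO defines the activity baseline.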

The target of assay [15] is Nuclear receptor subfamily 4 group A member 2 (Homo sapiens) (UniProt P43354). The assay can be described thus: ATG_NURR1_TRANS: Attagene TRANS-FACTORIAL HepG2 Assay for human Nuclear Receptor Related Protein 1 (NURR1) (AID 2282985; active means hit-call score of the fitted dose curve at least 0.9, where 1 is the maximum). The conditions noted are these: HepG2 Attagene TRANS reporter, mRNA readout. The procedure, abridged: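 Cells: HepG2, transiently transfected. Exposure: 24 h. Detection: fluorescence of labelled RT-PCR products separated by capillary electrophoresis; upward fit versus DMSO.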

The target in assay [16] is Transcriptional activator Myb (Homo sapiens) (UniProt P10242). The assay can be described thus: ATG_Myb_CIS: Attagene CIS-FACTORIAL HepG2 Assay for human Myeloblastosis (Myb) Proto-Oncogene Transcription Factor (AID 2282986). The conditions noted are these: HepG2 Attagene CIS-FACTORIAL Myb reporter transcription; actives raise or lower the signal. Summed up: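 Using HepG2 liver cells bearing transiently transfected cis-promoter reporter constructs, the assay measures induction or loss of reporter mRNA after 24 hours of dosing. Detection used fluorescently labeled RT-PCR products separated by capillary electrophoresis.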

Assay [17] is described as follows: ATG_NF_kB_CIS: Attagene CIS-FACTORIAL HepG2 Assay for human Nuclear Factor Kappa B (NF-kB) (AID 2282991). The conditions noted are these: HepG2 Attagene cis-factorial NF-kB reporter mRNA; actives raise or lower the signal. The procedure, abridged: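 DMSO served as negative control and baseline for bidirectional curve fitting. Transiently transfected HepG2 cells were dosed for 24 h, then reporter transcripts were measured by RT-PCR with capillary electrophoresis detection.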

A short description of assay [18]: ATG_GAL4_TRANS: Attagene TRANS-FACTORIAL HepG2 Assay for GAL4 (Internal Marker) (AID 2282976; active means hit-call score of the fitted dose curve at least 0.9, where 1 is the maximum). To be noted: HepG2 Attagene TRANS GAL4 internal marker reporter. Summed up: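 HepG2 cells transiently transfected with multiplexed GAL4-UAS reporter constructs were dosed for 24 h. Reporter mRNA was measured by RT-PCR, 6-FAM primer extension, HpaI digestion and capillary electrophoresis, and gain of signal was fitted relative to DMSO.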

A short description of assay [19]: ATG_M_06_TRANS: Attagene TRANS-FACTORIAL HepG2 Assay for M06 Transcription Factor (Internal Marker) (AID 2282983; active means hit-call score of the fitted dose curve at least 0.9, where 1 is the maximum;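 further: reporter transcript level by RT-PCR then capillary electrophoresis fluorescence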). To be noted: HepG2 Attagene TRANS M06 internal marker reporter. Summed up:
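HepG2 cells transiently transfected with multiplexed GAL4-UAS reporter transcription units; after 24 h compound exposure, reporter mRNA measured by RT-PCR, FAM-labelled primer extension, HpaI digestion and capillary electrophoresis. Gain-of-signal fitted versus DMSO baseline; background control readout.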

Assay [20] in a line: ATG_Hpa5_TRANS: Attagene TRANS-FACTORIAL HepG2 Assay for human GAL4-Hpa5 Hepatocyte Transcription Factor Basal Promoter (AID 2282975; active means hit-call score of the fitted dose curve at least 0.9, where 1 is the maximum;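 further: hits are increases in reporter mRNA over DMSO baseline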). To be noted: HepG2 Attagene GAL4-Hpa5 transcription reporter. Summed up: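 Basal-promoter GAL4 background control within the HepG2 trans-factorial panel of transiently transfected reporter units. Reporter mRNA is measured 24 h after dosing by RT-PCR and capillary electrophoresis, fitted for gain of signal versus DMSO.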

Sequence of Oxysterols receptor LXR-beta (Homo sapiens) (P55055 whole entry, looked up, the tested form may be a part): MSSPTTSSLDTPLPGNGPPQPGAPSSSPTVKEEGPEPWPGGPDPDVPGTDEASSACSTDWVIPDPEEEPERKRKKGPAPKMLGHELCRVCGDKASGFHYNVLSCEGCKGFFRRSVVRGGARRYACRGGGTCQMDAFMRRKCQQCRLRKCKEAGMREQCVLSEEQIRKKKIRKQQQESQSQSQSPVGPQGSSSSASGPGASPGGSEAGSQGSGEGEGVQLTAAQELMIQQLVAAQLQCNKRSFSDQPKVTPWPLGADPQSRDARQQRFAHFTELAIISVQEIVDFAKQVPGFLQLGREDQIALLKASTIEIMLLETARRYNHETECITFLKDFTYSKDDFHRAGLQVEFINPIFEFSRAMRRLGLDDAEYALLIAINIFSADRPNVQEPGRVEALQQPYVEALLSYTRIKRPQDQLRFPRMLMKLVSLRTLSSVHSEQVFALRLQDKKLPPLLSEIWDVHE
Sequence of Cellular tumor antigen p53 (Homo sapiens) (P04637 whole entry, looked up): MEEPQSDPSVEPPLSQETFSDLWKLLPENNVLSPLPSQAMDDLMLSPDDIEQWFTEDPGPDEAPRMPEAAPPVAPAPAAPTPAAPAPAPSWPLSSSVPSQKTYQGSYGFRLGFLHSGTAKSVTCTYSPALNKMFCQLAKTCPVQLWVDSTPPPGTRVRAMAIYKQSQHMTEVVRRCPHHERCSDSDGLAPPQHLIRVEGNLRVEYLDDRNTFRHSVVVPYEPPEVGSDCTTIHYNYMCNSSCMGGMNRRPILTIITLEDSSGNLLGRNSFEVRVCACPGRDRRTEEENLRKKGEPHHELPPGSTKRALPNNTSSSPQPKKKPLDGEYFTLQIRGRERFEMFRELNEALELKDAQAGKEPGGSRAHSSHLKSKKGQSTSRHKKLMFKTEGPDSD
Sequence of Nuclear respiratory factor 1 (Homo sapiens) (Q16656 whole entry, looked up): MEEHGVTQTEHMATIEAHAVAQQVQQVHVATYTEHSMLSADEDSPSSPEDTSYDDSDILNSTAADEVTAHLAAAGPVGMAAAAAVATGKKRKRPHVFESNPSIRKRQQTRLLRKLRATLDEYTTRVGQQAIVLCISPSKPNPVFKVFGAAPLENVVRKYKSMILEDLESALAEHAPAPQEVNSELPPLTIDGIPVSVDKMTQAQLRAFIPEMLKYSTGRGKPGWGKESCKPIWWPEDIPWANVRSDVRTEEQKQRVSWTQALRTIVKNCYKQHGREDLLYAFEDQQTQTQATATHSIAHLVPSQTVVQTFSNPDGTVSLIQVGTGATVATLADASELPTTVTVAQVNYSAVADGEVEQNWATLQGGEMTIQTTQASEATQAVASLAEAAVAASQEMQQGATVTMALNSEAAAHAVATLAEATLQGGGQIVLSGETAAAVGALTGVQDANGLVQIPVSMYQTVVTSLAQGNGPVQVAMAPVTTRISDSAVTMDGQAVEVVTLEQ
Sequence of Myc proto-oncogene protein (Homo sapiens) (P01106 whole entry, looked up): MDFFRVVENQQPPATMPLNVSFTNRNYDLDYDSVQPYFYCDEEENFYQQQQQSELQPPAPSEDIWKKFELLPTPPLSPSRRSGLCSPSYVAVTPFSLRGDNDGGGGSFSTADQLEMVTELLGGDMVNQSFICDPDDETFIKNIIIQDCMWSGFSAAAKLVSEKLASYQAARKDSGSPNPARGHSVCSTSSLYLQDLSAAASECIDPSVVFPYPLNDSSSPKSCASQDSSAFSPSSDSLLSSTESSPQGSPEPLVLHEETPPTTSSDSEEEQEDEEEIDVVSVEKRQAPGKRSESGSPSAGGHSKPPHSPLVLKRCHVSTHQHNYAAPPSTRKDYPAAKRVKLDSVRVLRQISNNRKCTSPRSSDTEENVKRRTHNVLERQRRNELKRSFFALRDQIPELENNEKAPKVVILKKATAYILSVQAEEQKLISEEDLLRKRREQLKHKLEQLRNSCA
Sequence of Bile acid receptor (Homo sapiens) (Q96RI1 whole entry, looked up, the tested form may be a part): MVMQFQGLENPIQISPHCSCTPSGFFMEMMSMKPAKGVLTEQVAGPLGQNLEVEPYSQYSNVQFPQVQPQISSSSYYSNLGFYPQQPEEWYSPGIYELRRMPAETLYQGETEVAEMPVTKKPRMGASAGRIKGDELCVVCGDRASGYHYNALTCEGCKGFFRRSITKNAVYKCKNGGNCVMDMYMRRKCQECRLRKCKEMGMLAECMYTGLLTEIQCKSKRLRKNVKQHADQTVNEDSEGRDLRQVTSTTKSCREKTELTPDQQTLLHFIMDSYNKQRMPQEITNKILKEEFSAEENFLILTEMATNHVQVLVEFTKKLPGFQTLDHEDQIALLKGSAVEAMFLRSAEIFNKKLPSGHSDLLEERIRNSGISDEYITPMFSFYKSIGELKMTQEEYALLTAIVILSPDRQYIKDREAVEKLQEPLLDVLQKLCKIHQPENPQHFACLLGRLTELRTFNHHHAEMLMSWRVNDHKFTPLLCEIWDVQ
Sequence of Oxysterols receptor LXR-alpha (Homo sapiens) (Q13133 whole entry, looked up, the tested form may be a part): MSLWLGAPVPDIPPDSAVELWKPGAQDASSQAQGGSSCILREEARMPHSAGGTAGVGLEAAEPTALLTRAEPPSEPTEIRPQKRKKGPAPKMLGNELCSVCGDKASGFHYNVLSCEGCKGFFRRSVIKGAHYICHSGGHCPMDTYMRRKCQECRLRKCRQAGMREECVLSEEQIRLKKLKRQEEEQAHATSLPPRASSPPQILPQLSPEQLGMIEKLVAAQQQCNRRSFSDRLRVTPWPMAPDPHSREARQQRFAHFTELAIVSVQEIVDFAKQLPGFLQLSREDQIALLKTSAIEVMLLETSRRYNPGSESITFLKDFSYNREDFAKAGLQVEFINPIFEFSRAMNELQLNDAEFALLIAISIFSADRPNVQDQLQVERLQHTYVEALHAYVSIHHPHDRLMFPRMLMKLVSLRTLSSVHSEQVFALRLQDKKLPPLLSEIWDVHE
Sequence of Transcriptional activator Myb (Homo sapiens) (P10242 whole entry, looked up): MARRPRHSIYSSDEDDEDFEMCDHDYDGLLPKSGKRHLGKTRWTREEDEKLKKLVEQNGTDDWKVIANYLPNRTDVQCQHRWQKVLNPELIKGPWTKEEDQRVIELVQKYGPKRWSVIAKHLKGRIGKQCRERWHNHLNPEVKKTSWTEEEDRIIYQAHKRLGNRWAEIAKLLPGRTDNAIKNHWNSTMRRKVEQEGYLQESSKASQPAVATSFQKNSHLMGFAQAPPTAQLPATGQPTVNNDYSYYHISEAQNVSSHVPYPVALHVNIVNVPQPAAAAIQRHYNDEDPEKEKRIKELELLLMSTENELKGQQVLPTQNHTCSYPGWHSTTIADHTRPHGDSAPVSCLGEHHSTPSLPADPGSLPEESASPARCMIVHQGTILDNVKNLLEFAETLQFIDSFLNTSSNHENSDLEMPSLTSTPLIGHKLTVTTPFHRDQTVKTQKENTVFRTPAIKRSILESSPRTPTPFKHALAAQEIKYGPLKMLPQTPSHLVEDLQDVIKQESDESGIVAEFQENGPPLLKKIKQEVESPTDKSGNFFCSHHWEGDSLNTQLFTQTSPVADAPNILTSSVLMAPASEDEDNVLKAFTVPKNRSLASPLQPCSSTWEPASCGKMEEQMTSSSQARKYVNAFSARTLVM
Sequence of Glucocorticoid receptor (Homo sapiens) (P04150 whole entry, looked up, the tested form may be a part): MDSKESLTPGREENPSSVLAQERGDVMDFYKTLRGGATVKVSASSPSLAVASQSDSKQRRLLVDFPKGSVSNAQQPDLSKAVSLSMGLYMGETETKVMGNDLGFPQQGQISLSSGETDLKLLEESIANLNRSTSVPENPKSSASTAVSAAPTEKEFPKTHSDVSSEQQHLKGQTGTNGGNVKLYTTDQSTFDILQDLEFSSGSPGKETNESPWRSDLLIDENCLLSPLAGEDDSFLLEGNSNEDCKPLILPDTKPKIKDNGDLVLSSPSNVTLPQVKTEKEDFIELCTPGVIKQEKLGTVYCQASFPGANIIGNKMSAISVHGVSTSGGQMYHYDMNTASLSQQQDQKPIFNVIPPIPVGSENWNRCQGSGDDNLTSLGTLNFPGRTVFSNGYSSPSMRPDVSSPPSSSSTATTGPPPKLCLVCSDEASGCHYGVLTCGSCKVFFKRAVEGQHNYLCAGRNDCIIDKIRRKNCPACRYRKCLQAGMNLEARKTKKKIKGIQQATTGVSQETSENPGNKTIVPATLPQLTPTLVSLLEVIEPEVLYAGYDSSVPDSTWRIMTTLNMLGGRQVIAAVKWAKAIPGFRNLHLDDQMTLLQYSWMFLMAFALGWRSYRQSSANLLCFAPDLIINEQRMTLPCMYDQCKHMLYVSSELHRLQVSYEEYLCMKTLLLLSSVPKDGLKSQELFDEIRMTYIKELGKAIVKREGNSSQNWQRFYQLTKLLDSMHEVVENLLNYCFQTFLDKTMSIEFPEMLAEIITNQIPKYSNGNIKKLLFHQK
Sequence of Hepatocyte nuclear factor 4-alpha (Homo sapiens) (P41235 whole entry, looked up): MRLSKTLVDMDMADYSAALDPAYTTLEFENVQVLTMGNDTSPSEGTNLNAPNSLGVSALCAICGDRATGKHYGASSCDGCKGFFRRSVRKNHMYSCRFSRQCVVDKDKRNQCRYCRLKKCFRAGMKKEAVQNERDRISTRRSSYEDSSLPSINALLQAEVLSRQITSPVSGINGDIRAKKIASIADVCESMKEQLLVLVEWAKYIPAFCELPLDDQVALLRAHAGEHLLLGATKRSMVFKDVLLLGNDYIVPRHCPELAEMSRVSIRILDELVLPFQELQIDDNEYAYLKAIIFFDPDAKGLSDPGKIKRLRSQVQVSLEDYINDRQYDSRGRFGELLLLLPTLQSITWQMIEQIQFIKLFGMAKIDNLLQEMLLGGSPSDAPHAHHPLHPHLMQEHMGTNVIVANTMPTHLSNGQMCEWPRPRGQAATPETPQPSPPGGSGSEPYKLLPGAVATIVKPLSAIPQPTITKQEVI

Consider `CC(C)C1(C)N=C(c2ncccc2C(=O)O)NC1=O` (stereo not given), for which the compound was called inactive in assay [1], in assay [2], in [3], in [4], in [5] and in assay [6]. Moreover, the compound was classed as inactive in [7], in assay [8], in assay [9], in assay [10], in assay [11] and in assay [12]. Moreover, in [13], the result was inactive.
Turning to `CO/N=C(/C1=NOCCO1)c1ccccc1Oc1ncnc(Oc2ccccc2Cl)c1F`, the result in assay [1], in assay [2], in assay [3], in assay [4], in assay [5] and in [14] was inactive. In addition, the call in assay [15], in assay [16], in assay [7], in [8], in [17] and in assay [11] was inactive. For the same compound, in assay [12], the outcome was inactive. Further, the AC50 in assay [6] was 5.54 µM (active); in assay [9], 0.946 µM (active); in assay [10] it was 0.833 µM (active); in [13], 5.95 µM (active).
For `COP(=S)(OC)SCn1nnc2ccccc2c1=O`, the compound was classed as inactive in assay [18], in assay [3], in assay [4], in assay [19], in assay [14] and in assay [16]. For the same compound, the outcome in assay [6], in [7], in assay [8], in assay [11], in assay [12] and in [13] was inactive. The AC50 in assay [9] is 25.1 µM (active); in assay [10], 12.8 µM (active).
Turning to `COc1cc(OC)nc(NC(=O)NS(=O)(=O)c2ncccc2OCC(F)(F)F)n1`, the outcome in assay [20], in [1], in [2], in assay [3], in [4] and in [14] was inactive. Also, the outcome in assay [15], in assay [16], in assay [6], in assay [7], in [8] and in assay [9] was inactive. In addition, the outcome in assay [10], in assay [11], in assay [12] and in [13] was inactive.
